# Only some compounds are listed: those with a hit (about 12% of all), similar ones and a draw of the others.
# AmpC detergent: inhibitors of E. coli AmpC beta-lactamase with detergent. AID 485294. Potency, µM (highest dose often 114 µM), without a hit: at the highest dose activity change, negative = inhibition, usual class: inhibitors. AmpC hydrolysis of nitrocefin, absorbance 480 nm, 0.01% Triton. actives 0.041% (n = 370,000). P00811;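 note: 0% = no-compound wells and -100% = no-enzyme wells; nearly all actives have a fitted effect of over 25% in size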
# Target sequence (P00811 whole entry, looked up): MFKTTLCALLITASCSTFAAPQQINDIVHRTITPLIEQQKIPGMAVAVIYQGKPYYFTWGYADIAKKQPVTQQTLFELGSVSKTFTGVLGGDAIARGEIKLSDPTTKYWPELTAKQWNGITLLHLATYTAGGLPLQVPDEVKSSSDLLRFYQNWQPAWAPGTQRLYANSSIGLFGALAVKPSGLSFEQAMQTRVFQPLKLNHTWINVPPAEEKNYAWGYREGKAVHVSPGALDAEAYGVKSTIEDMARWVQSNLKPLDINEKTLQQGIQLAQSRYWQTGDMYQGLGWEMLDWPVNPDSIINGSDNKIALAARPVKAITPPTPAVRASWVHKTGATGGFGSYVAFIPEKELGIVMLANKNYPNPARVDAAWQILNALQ
#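 20 mM phosphate pH 7.0 + 0.01% (detergent screen) or 0.0001% Triton X-100; 5.3 nM AmpC reagent; cpd preinc 15 min RT; nitrocefin (800 uM stock) to start; A480 q20 s × 4 min; Activity was normalised to no-enzyme and no-compound control wells.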
# SARS PLpro yeast: inhibitors of SARS-CoV papain-like protease in yeast; S. cerevisiae expressing SARS-CoV PLpro, growth rescue; Potency, µM (doses to about 32.9 µM), for inactives: at the top dose activity, positive = growth rescue, usual class: activators; AID 485353; actives 0.19% (n = 330,000); calls by dose curve; note: 0% is about no effect; nearly all actives have a fitted effect of over 55% in size
# Pf growth 48h: inhibits P. falciparum growth in the first generation, 48 h | P. falciparum luciferase growth in erythrocytes, 48 h | Potency, µM (top dose mostly 28.7 µM), for the others: at the top dose activity change, negative = inhibition, hits mostly inhibitors | actives 5.9% (n = 310,000) | AID 504832; note: % is set by controls: 0 for no effect and ±100 for the full control effect
#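 In quantitative HTS format, infected erythrocytes bearing luciferase-reporter parasites were treated for a single generation at 37 C. Luminescence after adding detection reagent served as the growth measure.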
# Sm TGR inh: inhibitors of Schistosoma mansoni thioredoxin glutathione reductase | Q962Y6 | purified TGR, DTNB reduction, TNB absorbance 405 nm | Potency, µM (series often up to 114 µM), inactives show top-dose activity change, negative = inhibition, usual class: inhibitors | actives 3% (n = 360,000) | AID 485364; note: % is set by controls: 0 for no effect and ±100 for the full control effect; nearly all actives have a fitted effect of over 60% in size
#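 TGR 20 nM + NADPH 100 uM (dispensed conc.), cpd preinc 15 min RT; start with NADPH (500 uM addition) then DTNB (15 mM addition). Kinetic TNB absorbance, 405 nm filter. Four-parameter Hill fit across titration.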
# Pf growth 96h: P. falciparum growth inhibition at 96 hours. P. falciparum luciferase reporter growth, 96 h. Potency, µM (highest dose often 28.7 µM), without a hit: at the highest dose activity change, negative = inhibition, most hits filed as inhibitors. actives 6.9% (n = 320,000). AID 504834; note: % is set by controls: 0 for no effect and ±100 for the full control effect
#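 Delayed-death screen, second-generation endpoint: infected erythrocytes, 2% hematocrit, 0.05% parasitemia final; 96 hours at 37 C, 5% CO2; luciferase detection reagent; luminescence decrease equals reduced growth.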
# AmpC no deterg: blocks E. coli AmpC beta-lactamase in detergent-free assay | P00811 | AmpC nitrocefin hydrolysis, absorbance 480 nm, 0.0001% Triton | Potency, µM (top dose mostly 57.1 µM), for inactives: top-dose activity change, negative = inhibition, most hits filed as inhibitors | actives 0.52% (n = 330,000);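 note: plate controls were no compound for no effect and no enzyme for full effect; nearly all actives have a fitted effect of over 20% in size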
#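 20 mM phosphate pH 7.0 + 0.01% (detergent screen) or 0.0001% Triton X-100; 5.3 nM AmpC reagent; cpd preinc 15 min RT; nitrocefin (800 uM stock) to start; A480 q20 s × 4 min; Activity was normalised to no-enzyme and no-compound control wells.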
# Active calls of the source: *; ? = inconclusive; · = not tested or not shown; [ ] = dose if it differs, or a comment. Unless noted, calls come from the whole dose curve; as a rule, active = well fitted curve in the direction sought with a large enough effect; inconclusive = small, poorly fitted or top-dose-only effect, or another doubt; inactive = no such curve, though single readings can be large; an effect the other way counts as inactive or inconclusive. Potency is the fitted concentration of half-maximal effect.
SMILES,AmpC detergent,SARS PLpro yeast,Pf growth 48h,Sm TGR inh,Pf growth 96h,AmpC no deterg
Cc1ccc(/C=C/C(=O)O)cc1S(=O)(=O)NCCCO,6.6%,2.8%,-2.2%,39.8µM*,36.1%,-21.1%
CC(C)[C@@H](CO)N(C)S(=O)(=O)c1ccccc1Br,·,7.1%,·,·,·,-1.3%
O=C(Cn1c(-c2cccs2)cc2ccccc21)N1CCN(c2ccccc2F)CC1,-1.2%,·,·,-0.8%,·,·
CN1c2cccc3cccc(c23)N(C)C1c1cccs1,4.1%,19.6%,?,-28.1%,?,-33.4%
N#CC1=C2SCN(c3ccccc3)CN2C(=O)CC1c1cccs1 (configuration not stated),-1.6%,1.8%,?,?,25.3%,-39.4%
Cc1ccc(S(=O)(=O)N2CCCCC2)cc1C(=O)OC1CCCCC1=O (configuration not stated),-3.1%,2.5%,11.3%,7.3%,3.5%,15.7%
CCOc1ncccc1C(=O)Nc1ccc(S(=O)(=O)N2CCCC2)cc1,?,-5.3%,-15.4%,17.1%,7.3%,-14.5%
CC(=O)N(CCC1(c2ccc(C)cc2)CCOC(C(C)C)C1)Cc1ccco1 (configuration not stated),-8.0%,-1.9%,5.86µM*,-32.5%,4.15µM*,131.1%
O=c1[nH][nH]c(-c2ccccc2O)c1C(C[N+](=O)[O-])c1ccc(Cl)cc1Cl (configuration not stated),-1.3%,-6.2%,1.2%,-30.2%,-20.5%,-13.6%
Cc1ccc(S(=O)(=O)N2CCCC2CNC(=O)c2ccccc2)cc1 (configuration not stated),-1.6%,-3.1%,?,-2.0%,?,-9.4%
COCCCN1C(=O)c2ccc(C(=O)NCc3ccco3)cc2C1=O,?,3.5%,3.7%,28.2µM*,9.0%,-11.1%
COc1ccc(CCNC(=O)c2ccc3nc(-c4ccco4)c(-c4ccco4)nc3c2)cc1OC,5.1%,-9.4%,?,3.16µM*,·,77.0%
COC(=O)C1=C(C)N(Cc2ccco2)C(=O)N[C@H]1c1ccc(Br)cc1,?,18.1%,?,35.5µM*,?,-38.3%
c1csc(C2Nc3cccc4cccc(c34)N2)c1,1.8%,-7.1%,?,22.4µM*,?,-24.0%
Cc1ccc(S(=O)(=O)NC2=C(N3CCN(Cc4ccccc4)CC3)C(=O)c3ccccc3C2=O)cc1,-0.7%,-0.3%,?,-1.2%,·,-25.3%
COc1ccc(Cn2c(O)c(C=NCCN3CCOCC3)c(=O)[nH]c2=O)cc1,-4.0%,-7.2%,20.9%,?,115.2%,-18.7%
COc1ccc(C)cc1S(=O)(=O)Nc1cccnc1,-6.8%,10.8%,24.3%,0.8%,6.57µM*,-9.7%
CSc1nc(=S)n(-c2ccccc2)c(C)c1C(C)=O,8.1%,0.4%,8.3%,39.8µM*,-10.2%,-10.5%
CCOc1ccc(/C=N/OCC(=O)NC(c2ccccc2)c2ccccc2)cc1,0.6%,9.7%,7.38µM*,7.0%,9.28µM*,0.0%
CCOc1ccc(CNC(=S)N/N=C\c2ccc([N+](=O)[O-])cc2)cc1,0.8%,-7.1%,13.1µM*,4.1%,?,-19.8%
Cc1ccc(C)c(N2CCN(C(=O)C34CC5CC(C3)CC(n3nnc(C)n3)(C5)C4)CC2)c1,-2.9%,-4.0%,10.4µM*,-0.8%,?,98.2%
OC(CC1CC12c1ccccc1-c1ncccc12)(c1ccccc1)c1ccccc1 (configuration not stated),-1.4%,-25.6%,·,-2.8%,0.828µM*,2.9%
CCc1cc2ccc(C)cc2nc1SCC(=O)N1CCN(C(=O)c2ccco2)CC1,-10.9%,-2.1%,?,39.8µM*,63.0%,96.0%
O=S(=O)(NC1CCCC1)c1cccc(S(=O)(=O)N2CCC(n3nnc4ccccc43)CC2)c1,-4.3%,0.8%,10.4µM*,-0.8%,42.2%,-30.8%
Cc1nn(Cc2cccc(C(=O)NC34CC5CC(CC(C5)C3)C4)c2)c(C)c1Br,-3.7%,-52.3%,14.7µM*,-16.4%,8.28µM*,-19.4%
SMILES,AmpC detergent,SARS PLpro yeast,Pf growth 48h,Sm TGR inh,Pf growth 96h,AmpC no deterg
Cc1cc(C)cc(NC(=O)c2ncn(-c3ccccc3)n2)c1,2.1%,·,·,1.6%,·,·
N#Cc1ccc(NC(=O)COC(=O)C2=COCCO2)cc1,-1.3%,5.2%,24.5%,11.8%,33.3%[5.75 µM],-15.2%
Cc1ccc2[nH]c(O)c(N=O)c2c1,-0.5%,-0.1%,?,4.3%,-8.1%,-27.7%
Cc1ccc(O)c(NC2=C(Cl)C(=O)N(Cc3ccccc3)C2=O)c1,5.5%,-2.0%,11.7µM*,·,?,-45.0%
Nc1nc2ncc(CNc3ccc(C(=O)NC(CCC(=O)O)C(=O)O)cc3)nc2c(=O)[nH]1 (configuration not stated),·,·,-1.1%,·,1.7%,·
COc1ccc(N2C(=O)c3ccccc3NC2c2ccc(OC)c(Cn3cc([N+](=O)[O-])cn3)c2)cc1 (configuration not stated),5.5%,-1.7%,?,-1.2%,43.7%,-19.5%
O=C(NNC(=S)NCCc1ccccc1)c1ccc(Br)s1,-0.1%,0.0%,4.5%,-1.5%,9.28µM*,-37.6%
COc1cc(OC)cc(C(=O)NC(=S)Nc2ccc(N3CCCC3)cc2)c1,?,-6.9%,?,89.1µM*,5.7%,-10.4%
Cc1ccc(NC(=O)c2c(C)oc3ccc(O)c(CN4CCCC4)c23)c(C)c1,2.2%,·,·,-0.9%,·,·
COc1cc(/C=C/CN2CCN(Cc3ccc(C)o3)C(CCO)C2)ccc1O (configuration not stated),0.7%,0.6%,7.8%,12.6µM*,0.0%,-12.4%
CCn1cnnc1SCC(=O)c1c(N)n(C2CC2)c(=O)[nH]c1=O,-5.5%,-3.6%,-11.6%,-6.8%,?,-9.3%
CCOC(=O)c1ccc(N2C(=O)CC(N(C)CCc3ccc(OC)c(OC)c3)C2=O)cc1 (configuration not stated),-0.1%,-29.0%,?,44.7µM*,·,122.3%
COc1cccc(/C=N/Nc2cc(N3CCOCC3)ncn2)c1O,1.4%,17.1%,0.928µM*,3.2%,134.6%,-4.1%
N#Cc1c2ccc([N+](=O)[O-])cc2[n+]([O-])n1-c1ccccc1,3.8%,-3.1%,11.7µM*,-14.1%,10.4µM*,-18.2%
COc1ccc(N2CCN(C(=O)C(=O)c3cn(CC(=O)N4CCCCCC4)c4ccccc34)CC2)cc1,-1.6%,-5.5%,?,-25.7%,10.4µM*,132.7%
CC#CC(=O)NCC1(N(C)Cc2ccccc2)Cc2ccccc2C1,-5.1%,-7.6%,-24.3%,-1.0%,7.38µM*,11.8%
COc1ccc(-n2c(=O)c3c4c(sc3n(Cc3cc(C)ccc3C)c2=O)CN(C(C)=O)CC4)c(OC)c1,-3.3%,·,·,-1.5%,·,·
CC(Cl)C(=O)Nc1c2c(nn1-c1ccccc1)CSC2 (configuration not stated),-5.6%,-1.9%,14.5%,-1.6%,-4.3%,-13.1%
CCOC(=O)c1ccccc1NC(=O)c1cn(-c2ccc(C)c(C)c2)c(=O)c2ccccc12,-0.6%,?,?,3.1%,?,-17.9%
CCOc1cccc(C2c3[nH]c4ccccc4c3CCN2C(=O)CSc2ccccc2)c1 (configuration not stated),30.2%,·,·,8.2%,·,·
